Read-out in experiment [1]: Urokinase-type plasminogen activator receptor (uPAR), PLAUR (gene 5329)
Briefly: BSK_4H_uPAR: BioMAP Diversity Plus: 4H Assay for Urokinase-type plasminogen activator receptor (uPAR) Biomarker Activity (AID 2283030). As to conditions: primary human endothelial cells (HUVEC); actives raise or lower the signal. A digest of the protocol:
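Primary human umbilical vein endothelial cells were exposed to chemical for 24 h before cell-surface uPAR was quantified by ELISA. Activity was fitted bidirectionally against the DMSO negative control baseline.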

Read-out in experiment [2]: Vascular endothelial growth factor receptor 2 (Homo sapiens) (UniProt P35968)
Put plainly: BSK_4H_VEGFRII: BioMAP Diversity Plus: 4H Assay for Vascular endothelial growth factor receptor 2 (VEGFR2) Biomarker Activity (AID 2283031).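 On AC50: cell-surface VEGFR2 protein level quantified by ELISA.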 The conditions noted are these: primary human endothelial cells (HUVEC); actives raise or lower the signal. A digest of the protocol:
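Primary human umbilical vein endothelial cells in the BioMAP 4H system were dosed with test chemical, and 24 h later VEGFRII was measured by ELISA. Activity was fitted bidirectionally against DMSO as negative control and baseline.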

Read-out in experiment [3]: Human Leukocyte Antigen - DR isotype (HLADR), HLA-DRA (gene 3122)
Briefly: BSK_BE3C_HLADR: BioMAP Diversity Plus: BE3C Assay for Human Leukocyte Antigen - DR isotype (HLADR) Biomarker Activity (AID 2283032). The conditions noted are these: primary human bronchial epithelial cells; actives raise or lower the signal. A digest of the protocol:
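Human primary bronchial epithelial cells in the BE3C system were exposed to chemicals for 24 h, after which HLA-DR levels were quantified by ELISA. Activity was fitted bidirectionally, gain or loss of signal, against DMSO as negative control and baseline.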

Read-out in experiment [4]: Vascular cell adhesion molecule 1 (VCAM1), VCAM1 (gene 7412)
Briefly: BSK_4H_VCAM1: BioMAP Diversity Plus: 4H Assay for Vascular cell adhesion molecule 1 (VCAM1) Biomarker Activity (AID 2283033).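 On outcome: cell-surface VCAM-1 protein measured by ELISA.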 The conditions noted are these: primary human endothelial cells (HUVEC); actives raise or lower the signal. A digest of the protocol: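 Primary human umbilical vein endothelial cells were exposed to chemicals for 24 h, after which VCAM-1 was quantified by ELISA. Responses were fitted bidirectionally against DMSO as negative control and activity baseline.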

Read-out in experiment [5]: Interferon-gamma inducible Protein 10 (IP10), CXCL10 (gene 3627)
Put plainly: BSK_BE3C_IP10: BioMAP Diversity Plus: BE3C Assay for Interferon-gamma inducible Protein 10 (IP10) Biomarker Activity (AID 2283034). The conditions noted are these: primary human bronchial epithelial cells; actives raise or lower the signal. The essentials: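 Human primary bronchial epithelial cells were exposed to chemicals for 24 hours, after which IP-10 levels were measured by ELISA. Data were fitted bidirectionally against DMSO, which served as the negative control and activity baseline.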

Read-out in experiment [6]: Monokine induced gamma interferon (MIG), CXCL9 (gene 4283)
Put plainly: BSK_BE3C_MIG: BioMAP Diversity Plus: BE3C Assay for Monokine induced gamma interferon (MIG) Biomarker Activity (AID 2283035).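 On outcome: MIG protein measured by ELISA in BE3C cultures after 24 h of dosing.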 As to conditions: primary human bronchial epithelial cells; actives raise or lower the signal. The essentials: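 MIG level was determined by ELISA after 24 h chemical treatment of primary human bronchial epithelial cells. Values were fitted bidirectionally with DMSO as the negative control and activity baseline.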

Read-out in experiment [7]: Transforming growth factor beta 1 (TGFb1), TGFB1 (gene 7040)
Briefly: BSK_BE3C_TGFb1: BioMAP Diversity Plus: BE3C Assay for Transforming growth factor beta 1 (TGFb1) Biomarker Activity (AID 2283036). As to conditions: primary human bronchial epithelial cells; actives raise or lower the signal. A digest of the protocol: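 Human primary bronchial epithelial cells (BE3C system) were dosed with chemical and TGF-b1 levels measured by ELISA at 24 h. Activity was fitted bidirectionally relative to DMSO negative control as baseline.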

Read-out in experiment [8]: Plasminogen activator inhibitor-1 (PAI1), SERPINE1 (gene 5054)
Put plainly: BSK_BE3C_PAI1: BioMAP Diversity Plus: BE3C Assay for Plasminogen activator inhibitor-1 (PAI1) Biomarker Activity (AID 2283037). The conditions noted are these: primary human bronchial epithelial cells; actives raise or lower the signal. A digest of the protocol:
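Human primary bronchial epithelial cells were exposed to chemical for 24 h, then PAI-1 was quantified by ELISA. Activity was fitted bidirectionally relative to the DMSO negative control baseline.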

Read-out in experiment [9]: urokinase plasminogen activator (uPA), PLAU (gene 5328)
Put plainly: BSK_BE3C_uPA: BioMAP Diversity Plus: BE3C Assay for urokinase plasminogen activator (uPA) Biomarker Activity (AID 2283038).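 Further: uPA protein level quantified by ELISA in cell cultures; uPA read one day after compound addition.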 As to conditions: primary human bronchial epithelial cells; actives raise or lower the signal. A digest of the protocol: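 Human primary bronchial epithelial cells were exposed to chemical for 24 h, then uPA levels were measured by ELISA. Responses were fitted bidirectionally against DMSO as negative control and baseline. Parallel SRB staining of total protein gauged overt cytotoxicity.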

Read-out in experiment [10]: Urokinase-type plasminogen activator receptor (uPAR), PLAUR (gene 5329)
Briefly: BSK_BE3C_uPAR: BioMAP Diversity Plus: BE3C Assay for Urokinase-type plasminogen activator receptor (uPAR) Biomarker Activity (AID 2283039).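 On outcome: cells exposed to compound for one day before measurement.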 As to conditions: primary human bronchial epithelial cells; actives raise or lower the signal. A digest of the protocol:
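Primary human bronchial epithelial cells were dosed with chemical and harvested 24 h later; uPAR was quantified by ELISA. Activity was fitted bidirectionally against DMSO as negative control and baseline.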

Consider 15 molecules from PubChem BioAssay (EPA / NIEHS).

Several values for one entry are separate records, joined by “and”; a condition that tells them apart may be missing. Identical values can stand only once. A structure can be active in one record and inactive in another. Activity calls are given as the source filed them. How the source made its calls: active means hit-call score of the fitted dose curve at least 0.9, where 1 is the maximum; inactive means score below 0.9.

On to `C=C(C)C(=O)OCCCCCCCCCCCC`, for which the outcome in [1], in experiment [2], in experiment [3], in experiment [4], in [5] and in experiment [6] was inactive. The outcome in experiment [7], in experiment [8], in experiment [9] and in experiment [10] was inactive.

Regarding `CCc1cccc(C)c1N(C(=O)CS(=O)(=O)O)C(C)COC` (configuration not stated), the result in [1], in experiment [2], in experiment [3], in experiment [4], in [5] and in experiment [6] was inactive. The result in [7], in experiment [8], in experiment [9] and in experiment [10] was inactive.

As to `CCN1CN(CC)CN(CC)C1`, the result in [1], in experiment [2], in experiment [3], in experiment [4], in [5] and in [6] was inactive. In addition, the outcome in experiment [7], in [8], in [9] and in experiment [10] was inactive.

In general, AC50 refers to the concentration giving half of the maximal activity seen. As for `CC/C=C\CCOC(=O)c1ccccc1O`, the AC50 was 21.1 µM (active) in experiment [1], 20 µM (active) in experiment [2], 20 µM (active) in experiment [3] and 25.1 µM (active) in experiment [4]. For the same molecule, the outcome in [5], in experiment [6], in experiment [7], in [8], in [9] and in experiment [10] was inactive.

As to `Cc1c(O)cccc1O`, the outcome in [1], in experiment [2], in experiment [3], in experiment [4], in experiment [5] and in experiment [6] was inactive. Besides, the outcome in experiment [7], in [8], in [9] and in experiment [10] was inactive.

Take `O=C(Cl)c1c(Cl)c(Cl)c(C(=O)Cl)c(Cl)c1Cl`: the outcome in experiment [1], in experiment [2], in experiment [3], in experiment [4], in experiment [5] and in experiment [6] was inactive. Moreover, the result in [7], in experiment [8], in experiment [9] and in [10] was inactive.

For the molecule `CC(C)CCCCCOC(=O)CS`, the outcome in experiment [1], in [2], in experiment [3], in [4], in experiment [5] and in experiment [6] was inactive. For the same molecule, the result in experiment [7], in experiment [8], in experiment [9] and in [10] was inactive.

Regarding `C=CC(=O)NC(C)(C)C`, the outcome in experiment [1], in experiment [2], in experiment [3], in [4], in experiment [5] and in [6] was inactive. The outcome in experiment [7], in experiment [8], in experiment [9] and in experiment [10] was inactive.

Regarding `c1ccc2sc(SSN3CCOCC3)nc2c1`, the half-maximal activity concentration (AC50) is 6.7 µM (active) in [1], 6.28 µM (active) in [4] and 12.3 µM (active) in [5]. The result in experiment [2], in experiment [3], in [6], in experiment [7], in experiment [8] and in experiment [9] was inactive. Moreover, in [10], the result was inactive.

Take `CC(C)C(=O)OCCc1ccccc1`: the outcome in experiment [1], in [2], in [3], in experiment [4], in experiment [5] and in [6] was inactive. For the same molecule, the outcome in experiment [8], in [9] and in experiment [10] was inactive.

As for `C=CC(=O)OCCCCCCOC(=O)C=C`, the AC50 in [1] was 20 µM (active); in [2] it was 20 µM (active); in experiment [3] it was 7.89 µM (active); in experiment [4] it was 20 µM (active); in experiment [5] it was 26 µM (active); in experiment [6], 35.7 µM (active). Moreover, the AC50 in experiment [10] was 11.4 µM (active). Besides, the outcome in [7], in experiment [8] and in experiment [9] was inactive.

Consider `O=C(O)C(F)(F)C(F)(F)C(F)(F)C(F)(F)C(=O)O`, for which the outcome in [1], in experiment [2], in [3], in experiment [4], in [5] and in experiment [6] was inactive. The result in [8], in experiment [9] and in [10] was inactive.

Consider `COC(OC)(C(=O)c1ccccc1)c1ccccc1`, for which the outcome in [1], in [2], in [3], in experiment [4], in [5] and in [6] was inactive. For the same molecule, the outcome in experiment [7], in [8], in [9] and in experiment [10] was inactive.

For `CC(CCC(=O)O)(c1ccc(O)cc1)c1ccc(O)cc1`, the outcome in experiment [1], in [2], in experiment [3], in experiment [4], in experiment [5] and in experiment [6] was inactive. The result in experiment [8], in experiment [9] and in [10] was inactive.

Turning to `c1ccc(Nc2cccc3ccccc23)cc1`, the concentration at half-maximal activity (AC50) in [1] is 35.4 µM (active) and 35.1 µM (active); in [2] it was 33.2 µM (active) and 32.2 µM (active); in experiment [3] it was 28 µM (active) and 30.7 µM (active); in [4], 31.4 µM (active) and 28.8 µM (active); in [5], 29.1 µM (active) and 30.6 µM (active); in experiment [8], 12.7 µM (active) and 20.4 µM (active). The half-maximal activity concentration (AC50) in experiment [10] was 35.2 µM (active). Further, the result in experiment [6], in experiment [9] and in experiment [10] was inactive.
